The entries come from a sample that favours hits as a whole.
Shiga toxin inh: blocks Shiga toxin action in Vero cells. Vero cells, Shiga toxin protein synthesis inhibition reporter. inhibition, % at 38.7 µM. 290,000 tested, 9.2% active. AID 2315; in the data active = inhibition mostly above about 28%, no sharp cut-off; inactive = mostly below about 43%; note: 0% is about no effect
CHX counter: counter-screen hit for Shiga toxin inhibitors, cycloheximide. max response, %. 300,000 tested, 12% active. cell reporter, cycloheximide protein synthesis inhibition counterscreen; in the data active = max response mostly above about 13%, no sharp cut-off; inactive = mostly below about 14%; note: read at 38.3 µM for the half of the compounds with a filed dose; 0% is about no effect
LmPK inhibitor: inhibitors of Leishmania mexicana pyruvate kinase; Q27686; purified LmPK, Kinase-Glo ATP luminescence, 1 h; Potency, µM (series often up to 57.5 µM), without a hit: top-dose activity change, negative = inhibition, actives largely listed as inhibitors; 290,000 tested, 0.37% active; AID 1721; note: potency is the fitted concentration of half-maximal effect; % is set by controls: 0 for no effect and ±100 for the full control effect
Target sequence (Q27686 whole entry, looked up): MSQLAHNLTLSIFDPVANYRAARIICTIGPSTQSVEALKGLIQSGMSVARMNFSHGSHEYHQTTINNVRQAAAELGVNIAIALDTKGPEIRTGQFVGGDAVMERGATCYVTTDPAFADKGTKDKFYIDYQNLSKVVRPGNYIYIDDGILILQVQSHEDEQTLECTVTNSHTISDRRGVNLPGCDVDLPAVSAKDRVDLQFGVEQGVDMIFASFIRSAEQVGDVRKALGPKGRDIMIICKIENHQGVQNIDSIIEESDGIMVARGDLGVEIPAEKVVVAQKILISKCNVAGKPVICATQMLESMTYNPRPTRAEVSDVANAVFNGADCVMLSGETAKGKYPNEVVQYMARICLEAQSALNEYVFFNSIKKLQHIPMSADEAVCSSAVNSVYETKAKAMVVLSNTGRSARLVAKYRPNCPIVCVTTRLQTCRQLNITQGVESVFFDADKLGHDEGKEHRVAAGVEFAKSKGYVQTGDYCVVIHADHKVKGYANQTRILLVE
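qHTS format; LmPK 0.1 nM; substrates PEP 0.5 mM and ADP 0.1 mM. One-hour room-temperature incubation, then coupled luciferase luminescence; 0.5 nM enzyme wells mark activation.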
RE007 growth inh: less growth of the S. pombe RE007 Vpr strain. S. pombe RE007 Vpr strain, BacTiter-Glo ATP luminescence, 24 h. Potency, µM (top dose mostly 92.2 µM), inactives show at the top dose activity change, negative = less growth, usual class: inhibitors. 360,000 tested, 0.21% active. AID 651644; active = well fitted falling curve with a large enough effect; inconclusive = small, poorly fitted or top-dose-only effect; inactive = no such curve, though single readings can be large or run the other way; note: potency is the fitted concentration of half-maximal effect; % is set by controls: 0 for no effect and ±100 for the full control effect; nearly all actives have a fitted effect of over 50% in size
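Fission yeast strain RE007, carrying one chromosomally integrated HIV-1 vpr copy, was seeded at OD 0.01 in PMG+AL medium with 23 nL pinned compound. After 24 h at 30 °C and 99% humidity, viability was read by BacTiter-Glo luminescence.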
TbPYK inhibitor: T. brucei pyruvate kinase inhibition; Potency, µM (titrated, usually from 76.8 µM), inactives show top-dose activity, negative = inhibition, hits mostly inhibitors; Q57TT1; AID 624173; 410,000 tested, 0.12% active; TbPYK enzyme, Kinase-Glo Plus ATP luminescence, 45 min; note: potency is the fitted concentration of half-maximal effect; % is set by controls: 0 for no effect and ±100 for the full control effect; nearly all actives have a fitted effect of over 50% in size
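Enzyme and substrate buffer are dispensed first and compound is pin-transferred. ADP at 130 uM final then starts the reaction, which runs 45 min at room temperature. Detection reagent is added for 10 min before luminescence is imaged.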
FBPA Giardia inh: blocks Giardia fructose-bisphosphate aldolase activity; purified Giardia FBPA; Potency, µM (top dose mostly 59.6 µM), for the others: at the highest dose activity, negative = inhibition, usual class: inhibitors; 290,000 tested, 0.71% active; AID 2451; note: potency is the fitted concentration of half-maximal effect; % is set by controls: 0 for no effect and ±100 for the full control effect; nearly all actives have a fitted effect of over 55% in size
Target sequence (A8B2U2 whole entry, looked up): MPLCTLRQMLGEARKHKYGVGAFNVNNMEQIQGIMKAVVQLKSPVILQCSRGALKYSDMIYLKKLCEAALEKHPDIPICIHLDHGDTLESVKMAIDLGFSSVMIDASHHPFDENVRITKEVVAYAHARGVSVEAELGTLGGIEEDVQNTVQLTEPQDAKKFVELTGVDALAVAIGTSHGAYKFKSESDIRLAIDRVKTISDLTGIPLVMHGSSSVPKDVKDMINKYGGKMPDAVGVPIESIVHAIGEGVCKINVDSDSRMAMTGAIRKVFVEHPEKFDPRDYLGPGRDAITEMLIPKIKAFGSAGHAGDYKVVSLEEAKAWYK
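Giardia FBPA (40 nM reagent) was preincubated 10 min at RT with compound (up to 57.5 uM final), then substrate plus GAPDH/TPI/NAD/arsenate coupling system with diaphorase/resazurin was added; resorufin fluorescence (525/598 nm) was read after 20 min.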
* = called active by the depositor; ? = inconclusive; nt = no result given; + = active, no number; [ ] = dose if it differs, or a comment. Unless noted, calls come from the whole dose curve; as a rule, active = well fitted curve in the direction sought with a large enough effect; inconclusive = small, poorly fitted or top-dose-only effect, or another doubt; inactive = no such curve, though single readings can be large; an effect the other way counts as inactive or inconclusive.

SMILES	Shiga toxin inh	CHX counter	LmPK inhibitor	RE007 growth inh	TbPYK inhibitor	FBPA Giardia inh
O=C(Cc1ccc(-n2cccc2)cc1)N1CCc2ccccc21	47.4	19.7*	0.9%	8.9%	3.1%	1.9%
O=C(O)CCn1c(SCCc2ccccc2)nc2ccccc21	nt	nt	nt	-6.0%	-1.6%	nt
O=C(c1cc(COc2ccccc2)on1)N1CCCC(OCc2cccnc2)C1 (configuration not stated)	7.0	8.5	0.6%	-14.2%	-7.5%	1.2%
O=C(/C(C=Nc1ccc(Br)cc1)=C(/O)c1ccco1)C(F)(F)F	+	41.7*	5.1%	-12.1%	-1.3%	-1.4%
COc1ccc2c(c1)Cc1sc(NC(=O)c3cccnc3)nc1-2	13.2	5.6	-29.2%	-16.2%	-11.2%	-17.0%
Cc1cccc2cc(CN(C(=O)c3cccc(Cl)c3)c3ccccc3)c(=O)[nH]c12	nt	nt	nt	nt	0.1%	nt
CCOC(=O)C1=C(CS(=O)(=O)c2ccc(C)c(C)c2)NC(=O)NC1c1ccccc1OCC (configuration not stated)	nt	nt	nt	nt	-5.0%	nt
O=C1C(c2ccc(F)cc2)N(CCc2ccc(Cl)cc2)C(=O)CN1C1CCCCCC1 (configuration not stated)	nt	nt	nt	nt	-0.6%	nt
O=C(CCN1CCOCC1)c1ccc(Cl)cc1	-7.8	1.3	-8.6%	39.8µM*	0.0%	3.3%
CCCN(CCC)C(=O)Cn1c(=O)n(-c2ccc(C)c(C)c2)c(=O)c2c3c(sc21)CCCCC3	nt	nt	nt	nt	2.5%	nt
CC1(C)CC(=O)c2c(O)cc(OCC(=O)Nc3ccc(S(N)(=O)=O)cc3)cc2O1	-7.0	-1.8	-1.2%	-3.5%	3.7%	0.6%
CN(Cc1ccc(F)cc1)Cc1nc(CCc2ccccc2)no1	-9.7	1.2	-4.2%	-9.1%	-4.1%	2.3%
Cc1cccc(C)c1NC(=O)NN=C1CCCCC1	-2.4	2.7	-0.1%	-1.4%	2.7%	-0.7%
COc1ccc(/C=N/Nc2snc(SC)c2C#N)cc1OC	97.5*	34.8*	-17.9%	-24.8%	-2.4%	nt
C=CCn1c(C)cc(C(=O)COC(=O)C2CC(=O)N(Cc3ccccc3)C2)c1C (configuration not stated)	36.1	12.1*	5.7%	10.2%	0.9%	-3.0%
COCCNC(=O)c1c(NC(=O)c2cc(=O)c3cc(C)cc(C)c3o2)sc2c1CCCC2	nt	nt	nt	nt	0.8%	nt
CC(=O)c1cc2ccccc2oc1=O	nt	nt	nt	-4.9%	1.0%	9.2%[21.7 µM]
COc1ccccc1-c1noc(-c2cccnc2)n1	66.7*	29.2*	-21.3%	-14.8%	0.3%	4.0%
O=C(c1ccccc1)c1cnc(Nc2ccccc2Cl)s1	88.5*	41.7*	-2.2%	-14.6%	1.2%	-6.7%
Cc1ccc(CSc2nnc(-n3c(=O)c(C#N)cc4c(=O)n5cc(C)ccc5nc43)s2)cc1	nt	nt	nt	nt	5.8%	nt
C(=N\N1CCN(c2ccccn2)CC1)/c1ccccn1	36.7*	49.2*	-17.0%	-22.0%	-7.9%	-4.0%
Cc1cc2c(cc(C(=O)OCC(=O)NCc3ccco3)n2C)s1	43.7	14.7*	4.3%	4.1%	1.6%	0.4%
CCN(CC)S(=O)(=O)c1cccc(C(=O)Nc2cccc(C)c2)c1	25.1	26.6*	6.2%	8.1%	-1.4%	0.9%
Cc1ccc(-c2csc(N(CC3CCCO3)C(=O)c3ccco3)n2)cc1 (configuration not stated)	39.9*	22.7*	0.5%	10.4%	-0.7%	-3.6%
O=C(COc1ccccc1)N(Cc1cc2ccccc2[nH]c1=O)CC1CCCO1 (configuration not stated)	40.5	24.7*	4.5%	12.1%	-14.7%	-1.1%
SMILES	Shiga toxin inh	CHX counter	LmPK inhibitor	RE007 growth inh	TbPYK inhibitor	FBPA Giardia inh
Cc1ccccc1CSc1nnc(-c2cnccn2)n1C	57.1*	30.6*	4.6%	-1.5%	0.4%	4.0%
CCCNC(=O)c1ccc2c(c1)ncn2-c1ccccc1OC	20.2	11.6*	6.5%	-2.8%	2.7%	0.3%
O=C(Cn1c(=O)n(Cc2ccc(C(=O)NCc3ccccc3Cl)cc2)c(=O)c2ccccc21)Nc1ccc(F)c(Cl)c1	nt	nt	nt	nt	0.6%	nt
CCCCCC(=O)Nc1ccc(Cl)cn1	60.9*	39.4*	-2.0%	-1.6%	0.8%	-0.7%
COc1ccc(C(=O)Nc2cc(OCc3ccccc3)c(Cl)cc2Cl)cc1	5.0	0.6	4.6%	17.3%	1.0%	0.4%
CCOC(=O)CSC1=NC(=O)/C(=C/c2ccc(OC)cc2)S1	61.4*	22.1*	-24.1%	?	-13.8%	-4.9%
CC(C)(C)c1csc(NC(=O)c2cccnc2Cl)n1	nt	nt	nt	14.0%	0.1%	nt
CCCCC1=CC2=C(OC(C)=O)C(=O)C(C)(OC(=O)C3CCCC3)C(=O)C2=CO1 (configuration not stated)	nt	nt	nt	nt	nt	-22.0%
C/C(N)=C(/C#N)C(=O)CSc1ccccc1F	94.0*	34.5*	-0.6%	-2.3%	-7.9%	5.1%
CC(C)c1ccc(S(=O)(=O)N2CCN(CC(=O)Nc3ccccc3C(F)(F)F)CC2)cc1	nt	nt	nt	nt	-0.3%	nt
Cc1ccc(C(=O)Nc2cccc(C(=O)N3CCOCC3)c2)cc1Cl	36.0	16.5*	7.0%	2.2%	3.8%	-7.6%
Cc1ccc(C)c(-c2csc(-c3c(N)c(C(=O)c4ccc5c(c4)OCO5)n4ccccc34)n2)c1	17.1	13.4	nt	nt	-3.1%	nt
CCOc1ccc(C(=O)N2CCN(c3ccccc3)CC2)cc1OCC	0.1	-4.9	1.6%	-12.6%	1.9%	-2.3%
CCOc1c(C(N)=O)cc([N+](=O)[O-])cc1[N+](=O)[O-]	-6.4	-1.9	-0.1%	8.4%	-2.6%	-1.3%
NS(=O)(=O)c1ccc(-c2ccc(C=C3C(=O)NC(=S)NC3=O)o2)cc1	-5.0	-1.0	0.5%	nt	nt	?
Cc1cccc(OCCCn2c(=O)sc3ccccc32)c1	60.3*	44.1*	5.6%	-5.9%	-2.5%	-10.3%
CCOc1ccc(S(=O)(=O)NCCc2csc3nc(-c4cccc(C)c4)nn23)cc1	nt	nt	nt	nt	-3.4%	nt
Cc1cc2nc(-c3ccc(SCC(=O)N4CCN(C(=O)c5ccco5)CC4)nc3)[nH]c2cc1C	26.4*	19.8*	-26.2%	-3.5%	-16.5%	2.4%
COc1ccc(NC(=O)c2[nH]c(C)c(C(C)=O)c2C)cc1	79.2*	42.2*	-2.0%	-14.0%	-17.0%	-8.6%
O=C(COC(=O)c1ccccc1)c1ccc(Br)cc1	115.2*	47.3*	?	-22.7%	-4.1%	-2.1%
C=CCc1c(C)nc(SCc2ccccc2)[nH]c1=O	18.2	16.4*	1.6%	3.0%	2.0%	?
O=C(Nc1ccc2c(c1)CCC2)c1cccs1	62.0*	53.6*	?	?	-3.7%	-17.9%
O=[N+]([O-])c1cccc(Oc2ncccc2[N+](=O)[O-])c1	nt	nt	nt	1.7%	-4.8%	nt
O=C(N/N=C/c1cccnc1)c1ccc([N+](=O)[O-])cc1	19.3	-2.0	-4.7%	4.0%	-4.1%	0.5%
CCC(C)NC(=O)/C=C1\Sc2ccccc2NC1=O (configuration not stated)	40.2	12.8*	1.8%	-4.1%	-12.2%	-0.1%
O=C(Cc1ccccc1)Nc1cccc(-c2nnc(-c3ccco3)o2)c1	85.8*	29.8*	1.2%	1.0%	-7.8%	-2.1%
NNC(=O)c1ccccc1OCc1ccccc1	38.5*	16.8*	5.0%	-0.4%	3.6%	-1.0%

High-throughput results deposited in PubChem BioAssay by National Center for Advancing Translational Sciences (NCATS).
